Inconclusive results are not listed. Active and inactive are the calls of the source. Calls follow the shape of the dose curve; as a rule, active = well fitted inhibition curve with a large enough effect; inconclusive = small, poorly fitted or top-dose-only effect; inactive = flat fitted curve, though single readings scatter.
Columns and labels:
CRL-7250 = normal cell line; assay: Cytotoxic Profiling of Annotated Libraries Using Quantitative High-Throughput Screening (AID 1296008); conditions: Five cell lines viability, CellTiter-Glo ATP luminescence, 48-72 h; max response: hits give low values; as to max response: % is scaled to controls: 0 for no effect and ±100 for the full control effect
Method in brief: (§1)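 Cells exposed to compounds for 48 or 72 hr at 37 degrees Celsius. Viability read as ATP-coupled luminescence with CellTiter-Glo after 10 min at room temperature.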

HEK293 = assay: as above; conditions: Five cell lines viability, CellTiter-Glo ATP luminescence, 48-72 h; max response: hits give low values
Method in brief: as §1

HaCat [1] = assay: as above; conditions: Five cell lines viability, CellTiter-Glo ATP luminescence, 48-72 h; max response: hits give low values
Method in brief: as §1

KB-3-1 = assay: as above; conditions: Five cell lines viability, CellTiter-Glo ATP luminescence, 48-72 h; max response: hits give low values
Method in brief: as §1

NIH3T3 = assay: as above; conditions: Five cell lines viability, CellTiter-Glo ATP luminescence, 48-72 h; max response: hits give low values
Method in brief: as §1

HACAT [2] = assay: qHTS assay to identify novel small-molecules to repurpose for Merkel cell carcinoma treatment (AID 1296009); conditions: MCC and control cell lines, CellTiter-Glo viability, 72 h; at 44.8 µM (top of the series) unless noted
Method in brief: (§2)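 CellTiter-Glo luminescence after 72 hr compound exposure at 37 degree celsius gave cell viability. Libraries NPC and MIPE were run as 8- and 11-point dose responses; RLUs normalized to DMSO (negative) and no-cell (cytotoxicity) controls.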

HEK293T = assay: as above; conditions: MCC and control cell lines, CellTiter-Glo viability, 72 h; series mostly up to 44.8 µM
Method in brief: as §2
Also: nearly all actives have a fitted effect of over 60% in size.

CC(C)C(=O)O[C@@H]1[C@@H](O)[C@@H](O[C@H]2O[C@H](CO)[C@@H](O)[C@H](O)[C@H]2O)O[C@H](CO)[C@H]1O
inactive: max response (CRL-7250) -2.11% | outcome (HEK293) | outcome (HaCat [1]) | max response (KB-3-1) 3.97% | max response (NIH3T3) 1.16% | outcome (HACAT [2]) inactive [at 17.4 µM] | Potency (HEK293T)

CC1CCC2(C)C(CC(O)C(O)C23CO3)C1(C)CCC1=CC(=O)OC1O (stereo unspecified)
inactive: max response (CRL-7250) -22% | outcome (HEK293) | outcome (HaCat [1]) inactive; activator | max response (KB-3-1) 4.04% | max response (NIH3T3) 3.09% | outcome (HACAT [2]) inactive; activator | Potency (HEK293T)

C=C1CCC2C(C)(C)C(O)CCC2(C)C1CCC(C)CCOC(=O)CCC(=O)O (stereo unspecified)
inactive: max response (CRL-7250) -7.27% | outcome (HEK293) | outcome (HaCat [1]) | max response (KB-3-1) 1.36% | max response (NIH3T3) -1.95% | outcome (HACAT [2]) inactive [at 17.4 µM] | Potency (HEK293T)

COC1(CC(C)C)NC(=O)C(O)(Cc2ccccc2)NC1=O (stereo unspecified)
inactive: max response (CRL-7250) 2.47% | outcome (HEK293) | outcome (HaCat [1]) | max response (KB-3-1) -4.71% | outcome (NIH3T3) | outcome (HACAT [2]) | Potency (HEK293T)

C=C1C[C@@]23CC[C@@H]4[C@](C)(C(=O)O)CCC[C@@]4(C)C2=CC[C@H]1C3
inactive: max response (CRL-7250) -8.72% | outcome (HEK293) | outcome (HaCat [1]) | max response (KB-3-1) 4.16% | outcome (NIH3T3) | outcome (HACAT [2]) | Potency (HEK293T)

C=C1CC23CC1(O)CCC2C1=CC2OC(=O)C(C)(C2O)C1C3C(=O)O (stereo unspecified)
inactive: max response (CRL-7250) -8.2% | outcome (HEK293) | outcome (HaCat [1]) | outcome (KB-3-1) | max response (NIH3T3) -19.3% | outcome (HACAT [2]) | Potency (HEK293T)

COC(=O)[C@H](CC1C=NC=N1)NCC12CC3CC(CC(C3)C1)C2 (stereo partly specified)
inactive: max response (CRL-7250) -3.43% | outcome (HEK293) | outcome (HaCat [1]) | max response (KB-3-1) 1.43% | outcome (NIH3T3) | outcome (HACAT [2]) | Potency (HEK293T)

CCNC(=O)CCC/C=C\C[C@@H]1[C@@H](/C=C/C(O)CCc2ccccc2)[C@@H](O)C[C@@H]1O (stereo partly specified)
inactive: outcome (CRL-7250) | outcome (HEK293) | outcome (HaCat [1]) | max response (KB-3-1) 9.15% | outcome (NIH3T3) | outcome (HACAT [2]) | Potency (HEK293T)

C/C(=C/CO)CC[C@@H]1[C@@]2(C)CCC[C@](C)(C(=O)O)C2CC[C@@]1(C)O (stereo partly specified)
inactive: max response (CRL-7250) 2.67% | outcome (HEK293) | outcome (HaCat [1]) | max response (KB-3-1) 3.08% | max response (NIH3T3) -1.08% | outcome (HACAT [2]) | Potency (HEK293T)

CC(C)(O)c1ccc2c(c1)C(=O)CC1[C@](C)(CO)CCC[C@]21C (stereo partly specified)
inactive: max response (CRL-7250) -1.72% | outcome (HEK293) | outcome (HaCat [1]) | max response (KB-3-1) -6.05% | max response (NIH3T3) -3.87% | outcome (HACAT [2]) | Potency (HEK293T)

O=C(O)[C@H]1CCCC[C@H]1C(=O)N1CCc2ccccc2[C@H]1CN1C(=O)c2ccccc2C1=O
inactive: max response (CRL-7250) 1.46% | outcome (HEK293) | outcome (HaCat [1]) | outcome (KB-3-1) | max response (NIH3T3) 2.69% | outcome (HACAT [2]) | Potency (HEK293T)

Cc1cc(O)c(C(C)C)cc1O[C@@H]1O[C@H](CO)[C@@H](O)[C@H](O)[C@H]1O
inactive: max response (CRL-7250) -11.2% | outcome (HEK293) | outcome (HaCat [1]) | outcome (KB-3-1) | max response (NIH3T3) 1.36% | outcome (HACAT [2]) | Potency (HEK293T)

COc1ccc(C(OC2OC(CO)C(O)C(O)C2O)C(C)O)cc1 (stereo unspecified)
inactive: max response (CRL-7250) -9.11% | outcome (HEK293) | outcome (HaCat [1]) | max response (KB-3-1) 5.57% | outcome (NIH3T3) | outcome (HACAT [2]) | Potency (HEK293T)

C[C@]1(OC(=O)/C=C/c2ccccc2)C[C@H](O)[C@]2(O)C=CO[C@@H](O[C@@H]3O[C@H](CO)[C@@H](O)[C@H](O)[C@H]3O)C12 (stereo partly specified)
inactive: outcome (CRL-7250) | outcome (HEK293) | outcome (HaCat [1]) | max response (KB-3-1) 4.61% | outcome (NIH3T3) | outcome (HACAT [2]) inactive [at 17.4 µM] | Potency (HEK293T)

C=C1C(OC(C)=O)C(=O)C2C(C)(C)C(OC(C)=O)CCC2(C)C1CC(OC(C)=O)/C(C)=C/COC(C)=O (stereo unspecified)
inactive: max response (CRL-7250) 0.124% | outcome (HEK293) | outcome (HaCat [1]) | max response (KB-3-1) -4.48% | outcome (NIH3T3) | outcome (HACAT [2]) inactive [at 17.4 µM] | Potency (HEK293T)

CC(C)C1(O[C@@H]2O[C@H](CO)[C@@H](O)[C@H](O)[C@H]2O)CC=C(CO)CC1 (stereo partly specified)
inactive: outcome (CRL-7250) | outcome (HEK293) | outcome (HaCat [1]) | max response (KB-3-1) -0.585% | max response (NIH3T3) 0.631% | outcome (HACAT [2]) | Potency (HEK293T)

CC(C)C1=CCC(C)(O)C(OC2OC(CO)C(O)C(O)C2O)C1 (stereo unspecified)
inactive: max response (CRL-7250) -1.73% | outcome (HEK293) | outcome (HaCat [1]) | outcome (KB-3-1) | outcome (NIH3T3) | outcome (HACAT [2]) | Potency (HEK293T)

CCCOc1ccn2c(C(C)=O)cc(-c3ccccc3S(C)(=O)=O)c2c1
inactive: outcome (CRL-7250) | outcome (HEK293) | outcome (HaCat [1]) | max response (KB-3-1) 3.55% | max response (NIH3T3) -3.04% | outcome (HACAT [2]) | Potency (HEK293T)
